# Bioassay records from PubChem.
# GLP1R ag = qHTS of GLP-1 Receptor Agonists | 380,000 tested, 0.007% active | HEK293 GLP-1R CRE-luciferase, luminescence, 4-6 h; cells express a hypersensitive GLP-1R form | Potency, µM (highest dose often 45.6 µM), most hits filed as activators | Glucagon-like peptide 1 receptor (Homo sapiens), P43220
# Target sequence (P43220 whole entry, looked up): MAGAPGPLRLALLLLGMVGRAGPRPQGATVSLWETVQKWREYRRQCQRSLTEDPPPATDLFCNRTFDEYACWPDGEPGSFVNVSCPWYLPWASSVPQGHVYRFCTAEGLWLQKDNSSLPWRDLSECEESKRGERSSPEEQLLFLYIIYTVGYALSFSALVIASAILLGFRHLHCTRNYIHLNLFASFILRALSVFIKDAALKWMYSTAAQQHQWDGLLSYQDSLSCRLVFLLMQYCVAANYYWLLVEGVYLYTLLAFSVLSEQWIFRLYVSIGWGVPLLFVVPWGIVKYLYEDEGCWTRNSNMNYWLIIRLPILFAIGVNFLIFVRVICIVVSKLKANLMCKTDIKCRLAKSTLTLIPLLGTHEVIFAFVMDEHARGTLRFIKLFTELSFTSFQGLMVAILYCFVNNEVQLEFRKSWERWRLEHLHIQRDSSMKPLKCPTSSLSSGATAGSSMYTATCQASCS
# ClpP mod = qHTS Assay for Activators of ClpP. Potency, µM (highest dose often 57.5 µM). purified B. subtilis ClpP, FRET peptide cleavage, 20 min. AID 651965, 2013. 340,000 tested, 1.9% active. ATP-dependent Clp protease proteolytic subunit (Bacillus subtilis (strain 168)), P80244; active means well fitted falling curve with a large enough effect; inconclusive means small, poorly fitted or top-dose-only effect; inactive means no such curve, though single readings can be large or run the other way; further: the source files actives as falling curves though it sought activators and does not explain the sign; nearly all actives have a fitted effect of over 65% in size
# Target sequence (P80244 whole entry, looked up): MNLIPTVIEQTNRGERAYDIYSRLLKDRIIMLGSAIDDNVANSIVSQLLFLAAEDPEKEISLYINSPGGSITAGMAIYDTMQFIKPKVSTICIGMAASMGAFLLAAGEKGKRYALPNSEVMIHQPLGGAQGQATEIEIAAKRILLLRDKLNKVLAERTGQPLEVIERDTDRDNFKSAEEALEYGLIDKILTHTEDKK
#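 Buffer: 100 mM Tris/HCl pH8, 100 mM KCl, 0.05% low protease BSA, 2.5% glycerol, 0.01% Tween-20. ClpP 10 microg/mL final; 20 min RT; delta FRET normalized to ADEP and DMSO controls.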
# GLP1R inv ag = qHTS of GLP-1 Receptor Inverse Agonists (Inhibition Mode); Glucagon-like peptide 1 receptor (Homo sapiens), P43220; HEK293 GLP-1R CRE-luciferase, luminescence, 24 h; GLP-1R form is constitutively active; Potency, µM (highest dose often 38.3 µM), most hits filed as inhibitors; 410,000 tested, 1.6% active; further: nearly all actives have a fitted effect of over 55% in size
#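 Luminescence readout: a drop in cAMP-driven luciferase signal flags inverse agonism at a constitutively active GLP-1R stably expressed in HEK293. Compound exposure lasted 24 hr at 37 deg C, 5% CO2.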
# GLP1R cytotox = qHTS of GLP-1 Receptor Inverse Agonists: Cytotox Screen | HEK293 cAMP-luciferase reporter cells, luminescence, 24 h | Potency, µM (highest dose often 38.3 µM), usual class: inhibitors | 410,000 tested, 0.13% active;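 further: loss of luciferase light is scored as toxicity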
#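 1536-well qHTS counterscreen of the MLSMR; 200 cells/uL, 12 h pre-incubation, 23 nL cpd, 24 h at 37 deg C 5% CO2, luciferase detection reagent, 12 min RT, luminescence. Inhibition = undesired.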
# DRD3 antagonist = qHTS of D3 Dopamine Receptor Antagonist: qHTS; D(3) dopamine receptor (Homo sapiens), P35462; D3R cells, DiscoveRx beta-arrestin luminescence, antagonist mode; active compounds read low; max response, negative = inhibition, %; 360,000 tested, 2.5% active; AID 652054, 2013; in the data active means max response below about -50%; inconclusive means no clear call, values can overlap the other calls
#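 Cells plated overnight at 1500 cells/well, then exposed to library compounds with dopamine controls for 90 minutes at 37 degrees C. DiscoveRx reagent added for 30–60 minutes at room temperature; luminescence read, quantitative HTS format.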
# DRD3 agonist = qHTS of D3 Dopamine Receptor Agonist: qHTS; D(3) dopamine receptor (Homo sapiens), P35462; D3R DiscoveRx beta-arrestin cells, luminescence, 90 min; max activation, %; 410,000 tested, 0.58% active; in the data active means max activation above about 30%
#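 Agonist-mode cell screen: cells plated at 1500/well and incubated overnight at 37 °C, then exposed to library compounds for 90 min at 37 °C. Detection reagent was added for 30–60 min at room temperature, and luminescence was read.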
# Hits are given with their value; 0 = inactive; ? = inconclusive; - = no result given; [ ] = another dose, or the depositor's remark. Sampled rows, rich in hits. Any-hit rate of the full collection: about 5.7%. Unless noted, the call rests on the fitted dose curve; in most records, active means well fitted curve in the direction sought with a large enough effect; inconclusive means small, poorly fitted or top-dose-only effect, or another doubt; inactive means no such curve, though single readings can be large; an effect the other way counts as inactive or inconclusive.
SMILES,GLP1R ag,ClpP mod,GLP1R inv ag,GLP1R cytotox,DRD3 antagonist,DRD3 agonist
O=C(CSc1ncc2c(n1)-c1ccccc1N(Cc1ccccc1)S2(=O)=O)Nc1ccccc1,-,0,0,0,-,0
Cc1ccc(SC2=NS(=O)(=O)c3ccccc32)c(C)c1,-,0,-,-,-,-
COc1ccc(OC)c(/C=C/C(=O)N2C(=O)c3cccc(N)c3C2=O)c1,0,0,?,0,-65,0
CO[C@@H]1[C@@H](OC)[C@H](C)[C@@](O)(CC(=O)O)O[C@H]1[C@H](C)[C@H]1O[C@@]2(CC[C@@](C)([C@H]3CC[C@@](C)([C@@H]4O[C@@H]([C@H]5O[C@](C)(O)[C@H](C)C[C@@H]5C)C[C@@H]4OC4C[C@H](OC)[C@@H](OC)[C@H](C)O4)O3)O2)C[C@H](O)[C@H]1C (stereo not given in full),-,-,-,-,-,0
CC(=O)Nc1ccc(/C=C/c2ccnc3ccccc23)cc1[N+](=O)[O-],-,0,-,-,-,-
COc1cc2nc(N3CCCN(C)CC3)nc(N3CCN(C)CC3)c2cc1OC,-,0,-,-,-,-
CC(=O)Nc1cccc(-c2cn3ccccc3n2)c1,0,-,0,0,0,0
COc1ccc(-c2[nH]c(-c3ccc(F)cc3)nc2SCC(=O)NC2CCCC2)cc1,0,0,7.9µM,0,0,0
CC1(CN2CCC(n3c(=O)[nH]c4ccccc43)CC2)OCc2ccccc2-n2cccc21 (stereo not given),0,-,-,-,-,0
CCOc1ccc(CCNC(=O)CCc2c(C)nc3cc(-c4ccccc4OC)nn3c2C)cc1,-,0,0,0,-,0
CCCCCCCC[N+](C)(C)CCCCCCCC,0,-,-,-,-,0
CCN1CCN(Cc2cccc(Oc3ccc(Cl)cc3)c2)CC1,0,0,?,0,-63,0
COc1ccccc1N1CCN(C(c2cc3ccc(C)cc3[nH]c2=O)c2nnnn2C2CCCC2)CC1 (stereo not given),0,0,0,0,-69.8,0
COC(=O)c1ccccc1NC(=O)NCc1ccc2c(c1)CCN2C(=O)c1ccccc1,-,0,0,0,-,0
CC(=O)/C(=N/Nc1ccc(Br)cc1)Sc1cccc2cccnc12,0,0,?,0,0,0
O=C(NCc1ccco1)c1ccccc1NS(=O)(=O)c1ccc2c(c1)OCCO2,0,31.6µM,0,0,0,0
Cc1cc(C)n(-c2nc(NCC3CCCO3)c3c4c(sc3n2)COC(C)(C)C4)n1 (stereo not given),0,0,?,3.2µM,0,0
Cc1ccc(Cl)cc1NC(=O)COC(=O)CCN1C(=O)C2CC=CCC2C1=O (stereo not given),0,25.1µM,0,0,0,0
O=C1CC(C(F)(F)F)=NN1,0,-,0,0,0,33
COc1ccccc1CNC(=O)c1cc2cccc3c2n1CCS3,-,?,?,0,-,0
COc1ccc(-c2csc(C(C)(O)c3cccc(OC)c3)n2)cc1 (stereo not given),0,0,10µM,0,0,0
CCCCOc1ccc(C(=O)N2CCCC2C(=O)O)cc1 (stereo not given),0,0,0,0,0,0
CC(C)OC(=O)c1c(NS(=O)(=O)c2ccccc2)sc2c1CCCC2,0,0,?,0,-89,0
COc1cc2c(cc1NC(=O)CN(C)Cc1ccc(OC)c(OC)c1)oc1ccccc12,0,?,?,0,0,37.8
COC(=O)CSc1nnc(-c2ccc3c(c2)OCO3)n1C,0,0,0,0,-68.8,0
SMILES,GLP1R ag,ClpP mod,GLP1R inv ag,GLP1R cytotox,DRD3 antagonist,DRD3 agonist
CC(C)(CN1CCN(Cc2ccccc2)CC1)NS(=O)(=O)c1ccccc1,0,-,?,0,-52,0
CC(C)c1nc2cc(Cl)ccc2n(Cc2ccccc2)c1=O,0,-,7.9µM,0,0,0
CCC(=O)Nc1nonc1-c1nc2ccccc2n1CCC(C)C,0,28µM,?,0,0,0
Cc1nc(-c2ccc(S(=O)(=O)N3CCN(C4c5ccccc5-c5ccccc54)CC3)s2)cs1,0,28.2µM,?,0,0,0
CC(NC1=CC(=O)c2cccnc2C1=O)C(O)c1ccccc1 (stereo not given),0,0,?,11.2µM,?,0
N#CC(C#N)=C1C=CC=CN1/C(=C\c1ccco1)C(=O)c1ccc(-c2ccccc2)cc1,0,0,?,0,-92,0
CC(C)(C)NC(=O)C(=O)NC(=O)c1c(F)cccc1Cl,0,-,0,0,0,0
CC(C)CC(C(=O)Nc1oc(-c2ccccc2)c(-c2ccccc2)c1C#N)N1C(=O)c2ccccc2C1=O (stereo not given),0,0,10µM,0,?,0
CC(C)(C)C(=O)C(Cc1ccccc1)n1cncn1 (stereo not given),0,0,?,0,-55,0
FC(F)(F)c1cccc(-c2nnn3c2nc(NC2CCCCC2)c2ccccc23)c1,0,0,0,0,-,0
COC(=O)Cn1c(=NC(=O)c2cc(OC)cc(OC)c2)sc2cc(OC)ccc21,0,28.2µM,0,0,0,0
COc1cccc(/C=C/C(=O)OCC(=O)c2c(N)n(C)c(=O)n(C)c2=O)c1,0,25µM,0,0,0,0
COc1ccc(C(=O)N/N=C/c2sc(N3CCOCC3)nc2-c2ccccc2)cc1OC,0,0,0,0,0,0
Cc1ccc(S(=O)Cc2ccc(C(=O)NC3CCCCCC3)o2)cc1 (stereo not given),0,0,0,0,-,0
COC(=O)c1ccc(/C=C2\SC(=S)N(CCCC(=O)NCCCN3CCOCC3)C2=O)cc1,0,-,0,8.91µM,0,0
C=C1CCN([C@@H](CC(C)C)C(=O)NCc2ccc(Cl)cc2)S(=O)(=O)c2ccccc21,0,0,?,0,0,0
COC(=O)c1ccccc1NC(=S)NC(NC(=O)c1ccccc1[N+](=O)[O-])C(Cl)(Cl)Cl (stereo not given),0,?,0,0,-50.6,0
O=C(O)c1ccccc1-c1ccccc1C(=O)Nc1nc2ccccc2s1,0,-,0,0,0,0
Cc1ccc2c(CN3CCC(C)CC3)cc(=O)oc2c1,0,0,0,0,-61,0
O=C1[C@H](Cc2ccccc2)NC/C=C\C[C@H](c2ccco2)N1Cc1ccccc1,-,0,-,-,-,-
O=C(CCC1N=C2c3ccccc3N=C(SCc3ccc(Cl)cc3)N2C1=O)NC1CCCCC1 (stereo not given),-,0,0,0,-,0
CCn1c(=O)cc(OCC(=O)NCc2ccccc2OC)c2ccccc21,0,0,0,0,-,0
